# What was measured:
# Assay in all cases: DAPPL (digital affinity profiling via proximity ligation, sequencing); 10 mM Tris-HCl pH 7.5, 50 mM NaCl, 1 mM DTT, 4% glycerol, room temperature, 30 min; GST-TFs on glutathione beads, 16-mer random dsDNA library, 0.1% formaldehyde crosslink after washing; high values mean tight binding
# Details in all cases: protein: recombinant; tags: N-terminal GST; dsDNA, one strand shown
# FEV = target: T1, FEV (Homo sapiens, UniProt Q99581 1-238)
# T1 sequence: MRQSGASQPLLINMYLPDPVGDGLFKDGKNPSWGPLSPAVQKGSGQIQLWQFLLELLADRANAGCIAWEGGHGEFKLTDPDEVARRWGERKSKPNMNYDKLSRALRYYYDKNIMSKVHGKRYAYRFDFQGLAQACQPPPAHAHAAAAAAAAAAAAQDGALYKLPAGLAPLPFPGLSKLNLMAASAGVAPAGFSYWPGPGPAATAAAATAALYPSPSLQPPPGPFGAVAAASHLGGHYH
# Procedure, shortened: (§1)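 Sequencing on an Illumina NextSeq500 followed washing, crosslinking with 0.1% formaldehyde, proximity ligation (BsaI/T4 ligase, 1 h, 37 °C) and PCR amplification of pools that had been incubated for 30 min at room temperature with 200 nmole of a random double-stranded 16-mer DNA library in Tris/NaCl/DTT/glycerol buffer. Each pool held DNA-barcoded human transcription factors, expressed in yeast as GST fusions and captured on glutathione beads, plus a tag-only sample. Binding signal is a hexamer's read frequency for a factor divided by its frequency in the tag-only sample.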
# ETV5 = ETV5 (Homo sapiens, UniProt P41161 1-510)
# ETV5, sequence (P41161 whole entry): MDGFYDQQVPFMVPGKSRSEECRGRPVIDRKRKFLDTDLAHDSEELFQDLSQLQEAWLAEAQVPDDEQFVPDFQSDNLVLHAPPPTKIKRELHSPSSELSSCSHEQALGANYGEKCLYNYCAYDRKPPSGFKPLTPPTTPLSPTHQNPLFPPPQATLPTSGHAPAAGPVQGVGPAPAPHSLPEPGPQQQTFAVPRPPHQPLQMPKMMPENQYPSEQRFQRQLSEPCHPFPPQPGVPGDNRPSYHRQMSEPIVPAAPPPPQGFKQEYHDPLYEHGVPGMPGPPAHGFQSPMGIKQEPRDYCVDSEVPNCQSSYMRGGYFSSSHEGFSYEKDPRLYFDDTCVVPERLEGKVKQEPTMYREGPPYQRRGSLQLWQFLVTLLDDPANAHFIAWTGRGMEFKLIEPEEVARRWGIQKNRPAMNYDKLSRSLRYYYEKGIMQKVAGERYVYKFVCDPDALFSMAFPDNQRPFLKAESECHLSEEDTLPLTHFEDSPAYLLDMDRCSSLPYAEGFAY
# Procedure, shortened: as §1
# SPIC = target: T2, SPIC (Homo sapiens, UniProt Q8N5J4 1-248)
# T2 sequence: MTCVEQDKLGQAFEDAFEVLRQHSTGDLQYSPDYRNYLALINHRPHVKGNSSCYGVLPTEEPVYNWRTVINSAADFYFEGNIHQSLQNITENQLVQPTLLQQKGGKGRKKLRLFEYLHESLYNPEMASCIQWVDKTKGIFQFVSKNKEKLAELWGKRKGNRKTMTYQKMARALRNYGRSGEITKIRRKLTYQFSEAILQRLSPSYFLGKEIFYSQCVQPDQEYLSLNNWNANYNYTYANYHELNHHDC
# Procedure, shortened: as §1
# ELF4 = ELF4 (Homo sapiens, UniProt Q99607 1-663)
# ELF4, sequence (Q99607 whole entry): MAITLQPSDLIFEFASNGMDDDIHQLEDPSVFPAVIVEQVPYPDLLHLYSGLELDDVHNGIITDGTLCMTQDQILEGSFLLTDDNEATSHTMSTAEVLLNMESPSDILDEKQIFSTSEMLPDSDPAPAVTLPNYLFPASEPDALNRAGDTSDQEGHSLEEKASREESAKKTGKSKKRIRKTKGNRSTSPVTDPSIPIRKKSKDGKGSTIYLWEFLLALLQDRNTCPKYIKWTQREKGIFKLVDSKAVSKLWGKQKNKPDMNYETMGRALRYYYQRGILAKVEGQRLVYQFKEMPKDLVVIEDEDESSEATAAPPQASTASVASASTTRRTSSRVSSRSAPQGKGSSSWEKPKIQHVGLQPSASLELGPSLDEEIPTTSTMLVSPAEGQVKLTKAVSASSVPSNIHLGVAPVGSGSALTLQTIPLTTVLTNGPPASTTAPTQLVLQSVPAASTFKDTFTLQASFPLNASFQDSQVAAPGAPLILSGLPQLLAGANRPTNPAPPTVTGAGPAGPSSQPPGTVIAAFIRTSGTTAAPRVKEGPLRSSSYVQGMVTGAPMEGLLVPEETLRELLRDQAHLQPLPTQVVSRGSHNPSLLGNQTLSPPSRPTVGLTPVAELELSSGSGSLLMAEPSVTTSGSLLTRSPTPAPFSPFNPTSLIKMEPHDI
# Procedure, shortened: as §1
# ELK4 = target: T3, ELK4 (Homo sapiens, UniProt P28324-2 1-405)
# T3 sequence: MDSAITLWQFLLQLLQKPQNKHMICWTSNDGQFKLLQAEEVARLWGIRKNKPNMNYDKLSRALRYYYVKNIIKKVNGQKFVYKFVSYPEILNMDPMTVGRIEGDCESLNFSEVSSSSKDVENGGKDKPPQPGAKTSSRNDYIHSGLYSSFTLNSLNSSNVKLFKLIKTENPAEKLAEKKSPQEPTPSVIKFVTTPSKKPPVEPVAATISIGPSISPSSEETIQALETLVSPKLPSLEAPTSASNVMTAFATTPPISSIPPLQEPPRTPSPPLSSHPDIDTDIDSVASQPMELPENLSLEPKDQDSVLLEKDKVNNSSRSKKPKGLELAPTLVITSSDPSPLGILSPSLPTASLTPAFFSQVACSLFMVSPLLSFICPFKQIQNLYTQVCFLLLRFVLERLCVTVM
# Procedure, shortened: as §1
# ETV2 = target: T4, ETV2 (Homo sapiens, UniProt O00321 1-342)
# T4 sequence: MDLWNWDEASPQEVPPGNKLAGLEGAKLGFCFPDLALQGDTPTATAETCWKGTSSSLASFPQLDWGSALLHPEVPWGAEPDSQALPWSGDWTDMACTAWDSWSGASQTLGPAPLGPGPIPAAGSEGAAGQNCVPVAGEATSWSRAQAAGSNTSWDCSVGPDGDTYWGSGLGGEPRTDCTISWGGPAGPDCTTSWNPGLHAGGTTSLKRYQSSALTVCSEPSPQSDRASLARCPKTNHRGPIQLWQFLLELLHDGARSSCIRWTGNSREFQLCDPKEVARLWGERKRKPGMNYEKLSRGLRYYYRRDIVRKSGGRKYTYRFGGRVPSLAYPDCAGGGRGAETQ
# Procedure, shortened: as §1
# ELF3 = target: T5, ELF3 (Homo sapiens, UniProt P78545 1-371)
# T5 sequence: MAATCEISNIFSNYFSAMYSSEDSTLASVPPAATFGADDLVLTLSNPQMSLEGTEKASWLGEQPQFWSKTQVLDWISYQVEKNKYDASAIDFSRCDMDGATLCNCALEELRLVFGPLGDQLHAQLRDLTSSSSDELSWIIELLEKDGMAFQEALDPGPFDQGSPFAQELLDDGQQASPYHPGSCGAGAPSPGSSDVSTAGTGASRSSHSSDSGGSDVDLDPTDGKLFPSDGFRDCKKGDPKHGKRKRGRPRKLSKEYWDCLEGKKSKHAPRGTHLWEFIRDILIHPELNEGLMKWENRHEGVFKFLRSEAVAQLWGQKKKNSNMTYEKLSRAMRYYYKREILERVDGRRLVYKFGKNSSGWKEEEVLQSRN
# Procedure, shortened: as §1
# CRX = CRX (Homo sapiens, UniProt O43186 1-299)
# CRX, sequence (O43186 whole entry): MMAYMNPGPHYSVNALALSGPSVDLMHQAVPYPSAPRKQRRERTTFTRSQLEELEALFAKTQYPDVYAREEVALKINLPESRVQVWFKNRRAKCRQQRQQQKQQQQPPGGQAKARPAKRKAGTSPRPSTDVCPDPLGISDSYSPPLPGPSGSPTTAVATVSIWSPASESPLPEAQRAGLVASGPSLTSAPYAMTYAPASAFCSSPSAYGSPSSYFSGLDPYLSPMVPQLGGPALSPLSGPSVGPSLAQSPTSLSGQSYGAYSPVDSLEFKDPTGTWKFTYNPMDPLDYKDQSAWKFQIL
# Procedure, shortened: as §1
# ETV1 = ETV1 (Homo sapiens, UniProt P50549 1-477)
# ETV1, sequence (P50549 whole entry): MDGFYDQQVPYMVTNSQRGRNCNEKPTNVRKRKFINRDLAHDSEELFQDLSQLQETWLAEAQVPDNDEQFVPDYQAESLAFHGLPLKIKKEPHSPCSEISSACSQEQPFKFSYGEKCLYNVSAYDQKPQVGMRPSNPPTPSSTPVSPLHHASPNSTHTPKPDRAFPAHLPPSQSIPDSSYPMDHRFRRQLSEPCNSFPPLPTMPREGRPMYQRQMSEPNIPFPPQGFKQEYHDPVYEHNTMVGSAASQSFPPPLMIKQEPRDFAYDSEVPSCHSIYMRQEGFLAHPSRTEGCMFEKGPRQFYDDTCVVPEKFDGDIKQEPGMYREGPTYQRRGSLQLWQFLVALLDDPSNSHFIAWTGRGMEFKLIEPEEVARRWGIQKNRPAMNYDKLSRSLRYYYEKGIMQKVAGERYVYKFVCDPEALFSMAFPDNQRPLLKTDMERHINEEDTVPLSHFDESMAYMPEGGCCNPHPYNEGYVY
# Procedure, shortened: as §1
# ERF = target: T6, ERF (Homo sapiens, UniProt P50548 1-548)
# T6 sequence: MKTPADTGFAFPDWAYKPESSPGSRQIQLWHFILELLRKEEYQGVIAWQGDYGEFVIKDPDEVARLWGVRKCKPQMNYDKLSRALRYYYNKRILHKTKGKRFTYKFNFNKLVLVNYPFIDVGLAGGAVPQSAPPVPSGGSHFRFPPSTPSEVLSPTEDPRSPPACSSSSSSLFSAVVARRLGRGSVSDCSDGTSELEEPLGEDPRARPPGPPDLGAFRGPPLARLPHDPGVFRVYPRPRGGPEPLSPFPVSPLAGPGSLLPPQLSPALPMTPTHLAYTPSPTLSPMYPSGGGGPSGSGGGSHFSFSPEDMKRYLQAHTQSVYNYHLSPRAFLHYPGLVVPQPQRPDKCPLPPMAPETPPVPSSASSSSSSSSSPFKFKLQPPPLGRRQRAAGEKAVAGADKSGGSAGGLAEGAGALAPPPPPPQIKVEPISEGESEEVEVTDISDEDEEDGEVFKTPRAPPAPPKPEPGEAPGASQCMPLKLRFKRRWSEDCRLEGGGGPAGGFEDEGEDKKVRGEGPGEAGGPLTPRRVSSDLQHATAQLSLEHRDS
# Procedure, shortened: as §1
# ETV3L = target: T7, ETV3L (Homo sapiens, UniProt Q6ZN32 1-361)
# T7 sequence: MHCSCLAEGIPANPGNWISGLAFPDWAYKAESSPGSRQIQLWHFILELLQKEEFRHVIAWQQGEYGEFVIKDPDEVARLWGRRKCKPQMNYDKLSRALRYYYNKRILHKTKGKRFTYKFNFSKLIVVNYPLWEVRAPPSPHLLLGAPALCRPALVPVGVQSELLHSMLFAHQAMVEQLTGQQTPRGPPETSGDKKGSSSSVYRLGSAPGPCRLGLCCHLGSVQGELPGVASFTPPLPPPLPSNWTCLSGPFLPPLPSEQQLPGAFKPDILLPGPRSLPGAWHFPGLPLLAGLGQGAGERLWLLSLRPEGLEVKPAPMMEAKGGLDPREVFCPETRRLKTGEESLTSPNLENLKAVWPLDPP
# Procedure, shortened: as §1
# ETS2 = target: T8, ETS2 (Homo sapiens, UniProt P15036 1-469)
# T8 sequence: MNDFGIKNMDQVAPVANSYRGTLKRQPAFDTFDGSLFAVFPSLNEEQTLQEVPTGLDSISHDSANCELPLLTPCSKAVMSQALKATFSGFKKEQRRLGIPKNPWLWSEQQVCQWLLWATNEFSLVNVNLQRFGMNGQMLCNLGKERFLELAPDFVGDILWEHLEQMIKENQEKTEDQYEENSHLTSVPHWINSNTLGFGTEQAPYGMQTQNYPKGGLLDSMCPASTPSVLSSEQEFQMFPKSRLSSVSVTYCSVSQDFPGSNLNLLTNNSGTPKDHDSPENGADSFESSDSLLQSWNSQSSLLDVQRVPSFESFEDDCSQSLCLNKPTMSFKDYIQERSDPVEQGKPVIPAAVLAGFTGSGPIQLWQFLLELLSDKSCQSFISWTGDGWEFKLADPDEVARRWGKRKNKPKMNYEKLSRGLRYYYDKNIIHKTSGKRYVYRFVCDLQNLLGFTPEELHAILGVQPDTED
# Procedure, shortened: as §1
# SPDEF = target: T9, SPDEF (Homo sapiens, UniProt O95238 1-335)
# T9 sequence: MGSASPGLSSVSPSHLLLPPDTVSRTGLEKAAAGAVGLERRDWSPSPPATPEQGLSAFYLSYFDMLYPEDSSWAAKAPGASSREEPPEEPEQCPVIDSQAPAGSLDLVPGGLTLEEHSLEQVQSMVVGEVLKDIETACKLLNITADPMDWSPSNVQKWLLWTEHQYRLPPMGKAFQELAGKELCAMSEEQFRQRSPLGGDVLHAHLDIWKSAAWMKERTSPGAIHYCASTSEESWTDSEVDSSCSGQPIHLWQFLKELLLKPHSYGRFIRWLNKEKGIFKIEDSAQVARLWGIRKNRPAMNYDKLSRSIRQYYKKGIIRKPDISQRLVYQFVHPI
# Procedure, shortened: as §1
# ETV7 = target: T10, ETV7 (Homo sapiens, UniProt Q9Y603 1-341)
# T10 sequence: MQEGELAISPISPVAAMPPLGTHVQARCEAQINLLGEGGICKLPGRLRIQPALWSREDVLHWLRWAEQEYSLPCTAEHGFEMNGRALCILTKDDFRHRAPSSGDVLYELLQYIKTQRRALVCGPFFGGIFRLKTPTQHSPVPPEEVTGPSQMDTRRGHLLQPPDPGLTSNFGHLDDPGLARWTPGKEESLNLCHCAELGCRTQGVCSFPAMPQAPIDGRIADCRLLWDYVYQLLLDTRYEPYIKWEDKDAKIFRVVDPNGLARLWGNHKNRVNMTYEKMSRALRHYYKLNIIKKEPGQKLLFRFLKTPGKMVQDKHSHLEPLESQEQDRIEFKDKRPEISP
# Procedure, shortened: as §1
# ELF5 = target: T11, ELF5 (Homo sapiens, UniProt Q9UKW6-2 1-255)
# T11 sequence: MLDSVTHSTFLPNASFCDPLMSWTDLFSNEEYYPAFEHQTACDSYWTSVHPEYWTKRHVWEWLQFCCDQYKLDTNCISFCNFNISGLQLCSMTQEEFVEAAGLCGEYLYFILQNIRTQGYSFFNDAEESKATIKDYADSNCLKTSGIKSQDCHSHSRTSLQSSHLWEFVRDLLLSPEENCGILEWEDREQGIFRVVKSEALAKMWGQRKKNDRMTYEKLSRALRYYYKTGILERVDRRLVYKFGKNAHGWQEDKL
# Procedure, shortened: as §1
# ETV3 = target: T12, ETV3 (Homo sapiens, UniProt P41162-2 1-143)
# T12 sequence: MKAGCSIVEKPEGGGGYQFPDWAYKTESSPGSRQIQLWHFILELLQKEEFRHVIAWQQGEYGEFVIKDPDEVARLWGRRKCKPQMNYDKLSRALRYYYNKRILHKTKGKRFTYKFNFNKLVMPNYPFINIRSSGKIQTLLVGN
# Procedure, shortened: as §1
# ETV6 = ETV6 (Homo sapiens, UniProt P41212 1-452)
# ETV6, sequence (P41212 whole entry): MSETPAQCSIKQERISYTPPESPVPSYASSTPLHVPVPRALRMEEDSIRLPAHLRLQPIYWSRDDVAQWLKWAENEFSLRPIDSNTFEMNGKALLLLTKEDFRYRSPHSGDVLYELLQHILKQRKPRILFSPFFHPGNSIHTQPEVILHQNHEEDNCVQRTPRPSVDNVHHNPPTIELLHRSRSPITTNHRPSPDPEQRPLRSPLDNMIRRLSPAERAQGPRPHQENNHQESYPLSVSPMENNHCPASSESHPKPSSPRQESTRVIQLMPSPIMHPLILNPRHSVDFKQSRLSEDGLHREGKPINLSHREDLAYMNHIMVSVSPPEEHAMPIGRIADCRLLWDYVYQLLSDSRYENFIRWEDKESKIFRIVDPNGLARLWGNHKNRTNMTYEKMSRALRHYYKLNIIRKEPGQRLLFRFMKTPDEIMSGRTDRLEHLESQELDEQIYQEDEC
# Procedure, shortened: as §1
sequence,measurement,setting,value
TACCGC,binding signal,FEV,"1.13 fold enrichment (6-mer frequency, TF over GST control)"
same,binding signal,ETV5,"1.06 fold enrichment (6-mer frequency, TF over GST control)"
same,binding signal,SPIC,"1.15 fold enrichment (6-mer frequency, TF over GST control)"
same,binding signal,ELF4,"1.1 fold enrichment (6-mer frequency, TF over GST control)"
same,binding signal,ELK4,"1.14 fold enrichment (6-mer frequency, TF over GST control)"
same,binding signal,ETV2,"1.16 fold enrichment (6-mer frequency, TF over GST control)"
same,binding signal,ELF3,"1.23 fold enrichment (6-mer frequency, TF over GST control)"
same,binding signal,CRX,"1.03 fold enrichment (6-mer frequency, TF over GST control)"
same,binding signal,ETV1,"1.06 fold enrichment (6-mer frequency, TF over GST control)"
same,binding signal,ERF,"1.1 fold enrichment (6-mer frequency, TF over GST control)"
same,binding signal,ETV3L,"1.14 fold enrichment (6-mer frequency, TF over GST control)"
same,binding signal,ETS2,"1.05 fold enrichment (6-mer frequency, TF over GST control)"
same,binding signal,SPDEF,"1.17 fold enrichment (6-mer frequency, TF over GST control)"
same,binding signal,ETV7,"1.13 fold enrichment (6-mer frequency, TF over GST control)"
same,binding signal,ELF5,"1.08 fold enrichment (6-mer frequency, TF over GST control)"
same,binding signal,ETV3,"1.12 fold enrichment (6-mer frequency, TF over GST control)"
same,binding signal,ETV6,"1.04 fold enrichment (6-mer frequency, TF over GST control)"

# Reference: article PMC7862700, “An all-to-all approach to the identification of sequence-specific readers for epigenetic DNA modifications on cytosine”
